Experimental data taken from PubChem BioAssay (NCI).
Compounds without any hit were thinned out: in the full panel of roughly 79,000, 15% have a hit. Rule as the data show it: active = growth inhibition above about 70%; inactive = the rest. Where a SMILES comes first, the peptide text is derived from it. [ ]: non-standard residue; d: D form. The star is where a group is joined. ξ: configuration not given here. Cbz = O=C(OCc1ccccc1)*; ξK = NCCCCC(N)C(=O)O

Tests used:
[1] = NCI Yeast Anticancer Drug Screen. Data for the rad50 strain (AID 155);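 also: 0% = growth of vehicle-only cultures of the same strain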; conditions: S. cerevisiae rad50 strain growth inhibition; at 50.0 µM; active compounds read high
Procedure, shortened: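 Relative growth inhibition (compound vs vehicle) was measured in yeast with a defined repair-gene alteration.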

[2] = NCI Yeast Anticancer Drug Screen. Data for the mec2-1 strain (AID 157); conditions: S. cerevisiae mec2-1 strain, at 50.0 µM, active compounds read high
Procedure, shortened: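 Readout is yeast growth inhibition, normalised to vehicle-treated controls, in the mec2-1 strain exposed to compound.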

[3] = NCI Yeast Anticancer Drug Screen. Data for the sgs1 mgt1 strain (AID 161);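 also: 0% = growth of cultures given vehicle only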; conditions: S. cerevisiae sgs1 mgt1 strain, at 50.0 µM, active compounds read high
Procedure, shortened: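 This yeast growth screen uses a strain with defined DNA-repair lesions; compound-treated growth is compared with vehicle-treated growth.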

[4] = NCI Yeast Anticancer Drug Screen. Data for the cln2 rad14 strain (AID 165);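 also: 0% = growth equal to vehicle treated cultures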; conditions: S. cerevisiae cln2 rad14 strain, at 50.0 µM, active compounds read high
Procedure, shortened: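 Relative to vehicle controls, growth inhibition of compound-treated cln2 rad14 yeast was recorded.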

[5] = NCI Yeast Anticancer Drug Screen. Data for the bub3 strain (AID 167); conditions: S. cerevisiae bub3 mutant strain, at 50.0 µM, active compounds read high
Procedure, shortened: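 Screening used yeast with an engineered genetic alteration affecting cell cycle control. Compound-exposed cultures were compared with vehicle cultures, and reduced growth was taken as inhibition.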

[6] = NCI Yeast Anticancer Drug Screen. Data for the mlh1 rad18 strain (AID 175); conditions: S. cerevisiae mlh1 rad18 strain growth inhibition; at 50.0 µM; active compounds read high
Procedure, shortened: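 Test agents were incubated with a yeast strain of defined genotype (DNA damage repair defect). Inhibition of growth was derived by comparison with vehicle-exposed cultures.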

Measured: growth inhibition

OC(c1cc(C2CCCCC2)nc2ccccc12)C1CCCCN1 (stereo not drawn)
inactive: [1] -13.1% | [2] -0.85% | [3] 8.85% | [4] 2.6% | [5] -5.7% | [6] -12.7%

NCCCCC(NC(=O)OCc1ccccc1)C(=O)NCC(N)=O (stereo not drawn) (Cbz-[ξK]-Gly-NH2)
inactive: [1] 10.1% | [2] 8.5% | [3] 5% | [4] 4.05% | [5] 16.1% | [6] -30.2%

COc1cccc(C(=O)NNC(=O)c2ccc3ccccc3c2)c1
inactive: [1] 13.2% | [2] 4.55% | [3] -2.45% | [4] 6.55% | [5] 3.9% | [6] 7.95%

CCN(CC)CCNc1cccc(Cl)c1
inactive: [1] 60.1% | [2] 9.25% | [3] 34.4% | [4] 25.2% | [5] 29.1% | [6] 47.5%

CCc1nnnn1-c1ccc(Br)cc1
inactive: [1] 8.8% | [2] 38.5% | [3] 13.7% | [4] 9.8% | [5] 40.2% | [6] 18.5%

NC(N)=NS(=O)(=O)c1ccc(NC(=O)c2ccc(Cl)c3c(Nc4ccc(S(=O)(=O)N=C(N)N)cc4)c4ccccc4nc23)cc1
inactive: [1] 32.2% | [2] 31.6% | [3] 30.9% | [4] 34.5% | [5] 10.2% | [6] 29.1%

Cc1cccc(-c2nc(N)nc(N)n2)c1
inactive: [1] 11.8% | [2] -9.45% | [3] -1.05% | [4] 18.6% | [5] 7% | [6] 22.4%

Cc1ccc2cccc(CCOC(=O)c3ccc([N+](=O)[O-])cc3)c2c1
inactive: [1] -13.5% | [2] -19.1% | [3] -15.3% | [4] -19.1% | [5] -8.35% | [6] 4.7%

COCC1C(COC)C2CCC1C2(Cc1ccccc1)Cc1ccccc1 (stereo not drawn)
inactive: [1] 1.4% | [2] 12.4% | [3] 18.1% | [4] -45.4% | [5] 0% | [6] -7.2%

CC(=O)NC(C)(C)C1CCC(C)CC1 (stereo not drawn)
inactive: [1] -7.95% | [2] 5.45% | [3] 1.55% | [4] 8.05% | [5] 9.65% | [6] -38.8%

NNC(=O)Sc1ccccc1
inactive: [1] -14.8% | [2] 9.65% | [3] -12.8% | [4] -31.9% | [5] -12.3% | [6] -0.45%

N#C/C=C/c1ccc(Cl)cc1
inactive: [1] -3.45% | [2] -3% | [3] 7.2% | [4] 20.6% | [5] -2% | [6] -7.05%

O=C1/C(=C2\CCc3ccccc32)Cc2ccccc21
inactive: [1] 14.1% | [2] 5.65% | [3] -4.2% | [4] -1.7% | [5] 34.6% | [6] 8.15%

COc1ccc(C2C3=C(CCCC3=O)OC3=C2C(=O)CCC3)cc1
inactive: [1] -6.85% | [2] 1.4% | [3] -16.2% | [4] -17.2% | [5] 9.65% | [6] 12.7%

C=C(Nc1ccc(OC)cc1OC)C(=O)Cc1cccc[n+]1[O-]
inactive: [1] 6.25% | [2] -2.45% | [3] -10.5% | [4] -2.4% | [5] -3.4% | [6] -8.8%

C#CCN(CCCC)CCCC
inactive: [1] -14.2% | [2] -21.1% | [3] -5.55% | [4] -33.4% | [5] -39.9% | [6] -10.3%

O=C1C=CC2CCC1C2 (stereo not drawn)
inactive: [1] 24.8% | [2] -6.25% | [3] -20.5% | [4] 26.6% | [5] -38.8% | [6] -29.3%

CC1=CC(=O)/C(=C/N2C(=O)CNC2=S)C(=O)O1
inactive: [1] -49.1% | [2] -37.1% | [3] -13.8% | [4] 15.4% | [5] -4.25% | [6] -45.1%

CCOc1c(N=Nc2ccccc2C)c(-c2ccccc2)nn1C(N)=S
inactive: [1] 8.25% | [2] 6.85% | [3] 5.4% | [4] 25.4% | [5] -3.5% | [6] 8.25%

C/C=C/C(=O)Oc1ccccc1/C=C/C(=O)CCCCCC
inactive: [1] 15.2% | [2] 11.1% | [3] 23.6% | [4] 8.25% | [5] 10.9% | [6] 10.9%

O=C(O)C1Cc2nc[nH]c2CN1CO (stereo not drawn)
inactive: [1] 6.1% | [2] -8.8% | [3] -19.8% | [4] 3.95% | [5] 23.7% | [6] 8%

N#Cc1ccc(OC(=O)Nc2cccc(Cl)c2Cl)cc1
inactive: [1] -3.7% | [2] -25.4% | [3] 2.95% | [4] 15.7% | [5] 0.55% | [6] -9.45%

CCOC(=O)C1(C)CCC(C(C(=O)O)C(=O)O)CC1=O (stereo not drawn)
inactive: [1] -10.5% | [2] 9.95% | [3] 13.7% | [4] 20.2% | [5] 21.4% | [6] -12.5%

COc1ccccc1NC(=S)N/N=C/c1ccccn1
inactive: [1] -16.6% | [2] 15.9% | [3] 24.4% | [4] 8.95% | [5] 17.7% | [6] 14%

CCOC(=O)c1ccc(NC(=O)Nc2cc(Cl)ccc2OC)cc1
inactive: [1] 4% | [2] 46.1% | [3] 21% | [4] -2.9% | [5] 34% | [6] 19.7%

CCCCCCCCOC(=O)Nc1ccc(S(=O)(=O)CC)cc1
inactive: [1] -3.3% | [2] -7.2% | [3] -23.3% | [4] -31.9% | [5] -2.15% | [6] -22.2%

O=C(Nc1ccccc1)OC1C(OC(=O)c2ccccc2)OC(COC(=O)c2ccccc2)C1OC(=O)c1ccccc1 (stereo not drawn)
inactive: [1] -0.5% | [2] 0.75% | [3] 0.25% | [4] -0.85% | [5] -9.1% | [6] -10.5%

CCC(=O)c1ccccc1C#N
inactive: [1] 8.5% | [2] -3.25% | [3] 1.6% | [4] -4.3% | [5] 0.1% | [6] -1.45%

CC1CN(C(=S)Nc2ccccc2)CCN1c1ccccc1 (stereo not drawn)
inactive: [1] 4.15% | [2] -2.35% | [3] -4.15% | [4] -34.8% | [5] 9.3% | [6] -5.45%

Cc1nnc2n1N=C(c1ccc(O)c(O)c1O)CS2
inactive: [1] 2.9% | [2] -3.15% | [3] -4.7% | [4] 7.4% | [5] 1.75% | [6] -6.1%

CNC(=O)OCC#CCOC(=O)NC
inactive: [1] -17.5% | [2] -9.9% | [3] -23.2% | [4] -4.85% | [5] -10.5% | [6] -25.1%

CCCCCCOC(=O)C[C@H]1C[C@H](C(=O)OCCCCCC)C1(C)C
inactive: [1] -4.45% | [2] -15.6% | [3] 1.8% | [4] -36.6% | [5] -21.1% | [6] -7.3%

COc1cccc(-c2cc(=O)c3cc(OC)ccc3[nH]2)c1
inactive: [1] -19.8% | [2] -1.6% | [3] -14% | [4] 6.15% | [5] 13.2% | [6] -13.3%
